We go through four compounds from PubChem BioAssay AID2283302 (EPA ToxCast).

Inconclusive results are not listed. The source made the active and inactive calls. Rule for the calls: active = hit-call score of the fitted dose curve at least 0.9, where 1 is the maximum; inconclusive = response in the unintended direction; inactive = score below 0.9.

rat Gamma-HydroxyButyrate Receptor (GHB), Tspan17 (gene 306771), sequence (Q4V8E0 whole entry, looked up): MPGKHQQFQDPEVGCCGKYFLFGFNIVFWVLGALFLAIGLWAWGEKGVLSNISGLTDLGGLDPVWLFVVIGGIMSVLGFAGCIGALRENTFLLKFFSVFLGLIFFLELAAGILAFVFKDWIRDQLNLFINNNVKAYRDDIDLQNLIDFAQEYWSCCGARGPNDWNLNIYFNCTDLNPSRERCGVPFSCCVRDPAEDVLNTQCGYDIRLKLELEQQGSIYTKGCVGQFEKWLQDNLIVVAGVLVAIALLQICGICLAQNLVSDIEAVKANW

In the test the target is rat Gamma-HydroxyButyrate Receptor (GHB), Tspan17 (gene 306771) (UniProt Q4V8E0). As to the kind of experiment: NVS_GPCR_rGHB: NovaScreen (NVS) G Protein-Coupled Receptor Assay for rat Gamma-HydroxyButyrate Receptor (GHB). The procedure:
NVS_GPCR_rGHB is a biochemical, single-readout assay that uses extracted gene-proteins from Rat forebrain in a tissue-based cell-free assay. Measurements were taken 1 hour after chemical dosing in a 48-well plate.NVS_GPCR_rGHB is one of one assay component(s) measured or calculated from the NVS_GPCR_rGHB assay. It is designed to make measurements of radioligand binding, a form of binding reporter, as detected with scintillation counting signals by Filter-based radiodetection technology.Data from the assay component NVS_GPCR_rGHB was analyzed into 1 assay endpoint. This assay endpoint, NVS_GPCR_rGHB, was analyzed in the positive analysis fitting direction relative to DMSO as the negative control and baseline of activity. Using a type of binding reporter, loss-of-signal activity can be used to understand changes in the binding as they relate to the gene Tspan17. Furthermore, this assay endpoint can be referred to as a primary readout, because the performed assay has only produced 1 assay endpoint. To generalize the intended target to other relatable targets, this assay endpoint is annotated to the gpcr intended target family, where the subfamily is metabotropic glutamate receptor.
Binding assays used specific radioligands (tritiated, iodinated) with non-radioactive competitive displacement ligands in agonist or antagonist protocols (as indicated) and various reference compounds and inhibitors to titrate specific binding to receptors and transporters. Most enzyme assays (CYPs, kinases, phosphatases, proteases, HDACs) used recombinant protein and specific substrates (fluorescence mostly, some colorimetric and radioactive) and inhibitors, followed by a biochemical separation of substrate and product. All assays for the biochemical HTS were initially run in duplicate at a single concentration (10 uM for CYP450 assays and 25 uM for all others). Assay-chemical combinations meeting a pre-defined threshold (e.g., 30% inhibition and other criteria defined below) were then run in singleton concentration-response format with maximum concentration of 20 uM for CYPs and 50 uM for all others. Each assay was run with positive and negative controls, and concurrent controls on every plate. The follow-up (secondary) screen tested active chemical-pairs in concentration series, as well as a few additional assays not tested in the primary screen, some selected negative inactives, and several cases re-run in the concentration series for confirmatory purposes.
What is called AC50 is the concentration at which the activity in the assay is half-maximal. For `Cn1c(=O)cc(Oc2ccc(F)cc2F)c2cnc(NCC(C)(C)O)nc21`, the half-maximal activity concentration (AC50) is 0.166 µM (active).
Consider `O=C(O)c1cccc(N(Cc2cccnc2)c2ccc(OC(F)F)c(OC(F)F)c2)c1`, for which the call was inactive.
For the compound `Cc1cccc(Nc2cc(Cl)nc(SCC(=O)O)n2)c1C`, the AC50 is 19.2 µM (active).
`COC(=O)CSc1cc(N=c2sc(=O)n3n2CCCC3)c(F)cc1Cl`: the compound was classed as inactive.
